ChEMBL document CHEMBL3988442, “University of Dundee, Small-Polar-MMV Screening Library” (2021)
For some assays here: Results with a measured potency or affinity are listed apart.

Assays:
Parameters in all cases: scale not given: direction of the effect not stated beside the values
[1] = target: Protein translocase subunit SecA (Escherichia coli (strain K12)) (UniProt P10408); test: Assay to Identify E. coli SecA ATPase Inhibitors; format: functional; conditions: 30 µM
[2] = target: T1, Ubiquitin-activating enzyme e1, putative (Leishmania donovani (strain BPK282A1)) (UniProt E9BSI1); test: Leishmania donovani Ubiquitin Activating Enzyme (LdE1); format: functional; conditions: 30 µM
T1 sequence (whole entry): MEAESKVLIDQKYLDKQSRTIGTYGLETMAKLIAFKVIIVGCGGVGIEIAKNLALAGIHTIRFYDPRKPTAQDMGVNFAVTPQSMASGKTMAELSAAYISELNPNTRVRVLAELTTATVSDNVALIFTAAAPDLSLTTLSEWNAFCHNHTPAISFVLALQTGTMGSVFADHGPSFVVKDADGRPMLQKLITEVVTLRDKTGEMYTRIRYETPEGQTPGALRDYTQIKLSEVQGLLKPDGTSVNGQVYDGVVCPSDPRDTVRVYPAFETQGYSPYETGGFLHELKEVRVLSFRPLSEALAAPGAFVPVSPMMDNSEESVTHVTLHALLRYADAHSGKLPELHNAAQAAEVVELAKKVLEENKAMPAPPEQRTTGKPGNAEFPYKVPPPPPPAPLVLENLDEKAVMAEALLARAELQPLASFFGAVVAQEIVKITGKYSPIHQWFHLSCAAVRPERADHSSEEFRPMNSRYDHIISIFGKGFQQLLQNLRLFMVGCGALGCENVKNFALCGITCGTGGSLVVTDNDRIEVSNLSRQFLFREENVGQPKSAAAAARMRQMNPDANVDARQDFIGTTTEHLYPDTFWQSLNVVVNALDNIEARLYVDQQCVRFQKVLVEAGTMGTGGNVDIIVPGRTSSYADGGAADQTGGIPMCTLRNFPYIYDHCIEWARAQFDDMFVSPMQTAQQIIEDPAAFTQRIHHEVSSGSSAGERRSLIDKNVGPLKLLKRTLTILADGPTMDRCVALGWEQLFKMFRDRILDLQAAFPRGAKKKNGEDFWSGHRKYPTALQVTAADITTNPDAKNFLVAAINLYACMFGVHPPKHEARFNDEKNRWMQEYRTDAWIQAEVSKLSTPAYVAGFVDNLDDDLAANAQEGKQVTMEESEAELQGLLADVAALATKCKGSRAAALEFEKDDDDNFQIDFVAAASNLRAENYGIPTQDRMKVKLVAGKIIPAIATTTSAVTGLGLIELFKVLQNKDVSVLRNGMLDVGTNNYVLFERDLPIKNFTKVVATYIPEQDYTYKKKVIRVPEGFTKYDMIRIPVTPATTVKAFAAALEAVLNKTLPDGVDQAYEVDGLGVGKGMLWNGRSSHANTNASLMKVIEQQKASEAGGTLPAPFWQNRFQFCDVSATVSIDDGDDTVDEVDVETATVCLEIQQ

[3] = target: AMP-activated protein kinase, AMPK (Homo sapiens) (UniProt P54646+O43741+P54619+Q9UGJ0+Q9Y478+Q13131+Q9UGI9); test: AMP-dependent Kinase enzyme assay. An in vitro enzyme assay that detects ADP turnover that is directly proportional to AMPK activity. This uses naive AMPK that is activated during the assay with MK-8722; format: functional; conditions: 30 µM
[4] = target: Sialic acid-binding Ig-like lectin 9 (Homo sapiens) (UniProt Q9Y336); test: Hs-Siglec9 ALPHAscreen SOP 20170721; conditions: 10 µM
Trypanosoma cruzi = test: Trypanosoma cruzi phosphomannomutase and mannose-1-phosphate guanylyltransferase assay; format: functional; conditions: 10 µM
[5] = target: T2, Arginase-2, mitochondrial (Homo sapiens) (UniProt P78540); test: in vitro enzyme assay to detect the production of urea directly proportional to the activity of Arginase II; format: functional; conditions: 33.3 µM; also: in the data most compounds retested in dose-response had high values
T2 sequence (whole entry): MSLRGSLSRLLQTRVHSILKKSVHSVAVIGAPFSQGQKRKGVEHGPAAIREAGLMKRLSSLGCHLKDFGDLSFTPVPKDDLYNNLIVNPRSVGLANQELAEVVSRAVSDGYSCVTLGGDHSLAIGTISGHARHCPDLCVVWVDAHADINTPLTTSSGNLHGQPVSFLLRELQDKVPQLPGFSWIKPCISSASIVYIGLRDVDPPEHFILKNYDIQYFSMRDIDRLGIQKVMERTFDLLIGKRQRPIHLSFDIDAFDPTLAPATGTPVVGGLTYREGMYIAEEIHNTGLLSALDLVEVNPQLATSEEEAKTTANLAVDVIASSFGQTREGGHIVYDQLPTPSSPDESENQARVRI

[6] = target: T3, Proteasome subunit beta (Trypanosoma cruzi) (UniProt O96673); test: Trypanosoma cruzi proteasome chymotrypsin-like activity (TcProtChymo) assay.; also: in the data most compounds retested in dose-response had high values; format: functional; conditions: 9.37 µM
T3 sequence (whole entry): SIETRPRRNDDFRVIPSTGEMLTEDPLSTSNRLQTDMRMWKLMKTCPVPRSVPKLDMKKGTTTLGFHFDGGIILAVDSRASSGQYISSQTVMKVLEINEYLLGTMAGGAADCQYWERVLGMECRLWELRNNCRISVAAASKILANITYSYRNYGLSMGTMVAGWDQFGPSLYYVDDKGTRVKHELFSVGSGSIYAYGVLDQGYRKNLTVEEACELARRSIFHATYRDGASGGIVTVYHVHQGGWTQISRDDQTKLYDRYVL

Homo sapiens = species on record: Homo sapiens; test: To identify inhibition of the IFN signalling (Jak-Stat) pathway via expression of an eGFP reporter gene under the control of an IFN-stimulated response element (ISRE) containing MxA promoter.; format: functional; conditions: 30 µM
[7] = target: T4, Tyrosyl-tRNA synthetase, putative (Trypanosoma cruzi (strain CL Brener)) (UniProt Q4DSP6); test: Trypanosoma cruzi tyrosyl tRNA synthetase (TcYRS) _High Tyrosine SOP; format: functional; conditions: 30 µM; also: in the data most compounds retested in dose-response had high values
T4 sequence (whole entry): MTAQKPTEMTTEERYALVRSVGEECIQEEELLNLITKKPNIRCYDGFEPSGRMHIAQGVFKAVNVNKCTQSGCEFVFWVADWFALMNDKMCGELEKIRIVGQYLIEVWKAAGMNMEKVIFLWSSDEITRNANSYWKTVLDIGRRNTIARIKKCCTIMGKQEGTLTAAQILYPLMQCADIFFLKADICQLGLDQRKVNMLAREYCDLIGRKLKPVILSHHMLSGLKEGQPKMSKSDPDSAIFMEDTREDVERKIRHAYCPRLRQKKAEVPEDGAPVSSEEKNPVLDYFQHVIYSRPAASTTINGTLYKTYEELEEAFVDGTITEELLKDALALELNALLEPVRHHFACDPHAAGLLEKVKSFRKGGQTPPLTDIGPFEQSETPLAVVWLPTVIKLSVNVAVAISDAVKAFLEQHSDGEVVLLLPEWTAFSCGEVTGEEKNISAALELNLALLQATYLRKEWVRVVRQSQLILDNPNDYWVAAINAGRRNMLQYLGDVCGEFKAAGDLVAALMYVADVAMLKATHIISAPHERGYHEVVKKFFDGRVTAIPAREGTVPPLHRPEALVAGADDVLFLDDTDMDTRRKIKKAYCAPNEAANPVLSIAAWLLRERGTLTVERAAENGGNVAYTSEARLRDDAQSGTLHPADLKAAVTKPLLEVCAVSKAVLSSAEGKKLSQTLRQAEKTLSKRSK

[8] = target: T4, Tyrosyl-tRNA synthetase, putative (Trypanosoma cruzi (strain CL Brener)); test: Trypanosoma cruzi tyrosyl tRNA synthetase (TcYRS) SOP; format: functional; conditions: 30 µM
[9] = target: Chromo domain-containing protein 1 (Saccharomyces cerevisiae (strain ATCC 204508 / S288c) (Baker's yeast)) (UniProt P32657); test: ScCHD-1 Enzyme Inhibition Assay; format: functional; conditions: 30 µM; also: in the data most compounds retested in dose-response had high values
Chain of Chromo domain-containing protein 1 (Saccharomyces cerevisiae (strain ATCC 204508 / S288c) (Baker's yeast)) (P32657 whole entry, the tested form may be a part): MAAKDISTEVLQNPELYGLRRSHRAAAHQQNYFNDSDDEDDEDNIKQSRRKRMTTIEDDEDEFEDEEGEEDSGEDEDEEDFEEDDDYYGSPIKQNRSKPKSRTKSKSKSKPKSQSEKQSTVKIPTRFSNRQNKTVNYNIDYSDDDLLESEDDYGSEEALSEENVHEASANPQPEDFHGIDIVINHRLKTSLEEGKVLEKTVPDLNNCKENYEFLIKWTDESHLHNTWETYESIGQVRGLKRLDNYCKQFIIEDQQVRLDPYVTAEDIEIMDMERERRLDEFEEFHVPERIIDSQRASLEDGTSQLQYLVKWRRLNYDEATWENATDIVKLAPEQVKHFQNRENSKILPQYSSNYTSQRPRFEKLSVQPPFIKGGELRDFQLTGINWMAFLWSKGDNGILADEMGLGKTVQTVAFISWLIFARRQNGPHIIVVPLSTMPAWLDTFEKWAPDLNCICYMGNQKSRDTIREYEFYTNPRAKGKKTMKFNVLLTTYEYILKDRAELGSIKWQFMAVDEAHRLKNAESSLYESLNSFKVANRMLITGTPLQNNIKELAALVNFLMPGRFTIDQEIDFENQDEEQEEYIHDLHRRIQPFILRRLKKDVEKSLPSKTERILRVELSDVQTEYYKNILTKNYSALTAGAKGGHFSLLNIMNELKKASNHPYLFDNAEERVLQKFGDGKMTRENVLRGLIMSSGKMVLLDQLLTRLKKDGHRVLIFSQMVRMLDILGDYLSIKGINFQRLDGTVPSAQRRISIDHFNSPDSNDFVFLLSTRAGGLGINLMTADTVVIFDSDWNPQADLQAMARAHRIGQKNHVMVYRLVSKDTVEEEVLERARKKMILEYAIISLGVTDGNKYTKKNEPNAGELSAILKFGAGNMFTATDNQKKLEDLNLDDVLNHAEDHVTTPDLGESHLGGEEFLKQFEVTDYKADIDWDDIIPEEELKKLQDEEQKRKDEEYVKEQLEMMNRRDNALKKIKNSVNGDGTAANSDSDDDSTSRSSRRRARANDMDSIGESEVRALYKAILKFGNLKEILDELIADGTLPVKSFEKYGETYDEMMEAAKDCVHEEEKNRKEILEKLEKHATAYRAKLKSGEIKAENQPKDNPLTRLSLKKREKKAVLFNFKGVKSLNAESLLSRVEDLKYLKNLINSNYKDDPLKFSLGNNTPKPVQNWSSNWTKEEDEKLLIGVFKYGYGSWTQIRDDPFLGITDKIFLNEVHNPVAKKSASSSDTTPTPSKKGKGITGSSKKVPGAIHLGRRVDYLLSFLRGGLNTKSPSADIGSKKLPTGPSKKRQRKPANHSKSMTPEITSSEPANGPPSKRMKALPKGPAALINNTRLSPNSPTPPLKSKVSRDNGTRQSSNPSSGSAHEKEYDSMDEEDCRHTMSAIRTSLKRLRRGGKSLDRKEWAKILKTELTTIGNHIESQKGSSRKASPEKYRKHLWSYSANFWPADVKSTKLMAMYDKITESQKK

Chain of Sialic acid-binding Ig-like lectin 9 (Homo sapiens) (Q9Y336 whole entry): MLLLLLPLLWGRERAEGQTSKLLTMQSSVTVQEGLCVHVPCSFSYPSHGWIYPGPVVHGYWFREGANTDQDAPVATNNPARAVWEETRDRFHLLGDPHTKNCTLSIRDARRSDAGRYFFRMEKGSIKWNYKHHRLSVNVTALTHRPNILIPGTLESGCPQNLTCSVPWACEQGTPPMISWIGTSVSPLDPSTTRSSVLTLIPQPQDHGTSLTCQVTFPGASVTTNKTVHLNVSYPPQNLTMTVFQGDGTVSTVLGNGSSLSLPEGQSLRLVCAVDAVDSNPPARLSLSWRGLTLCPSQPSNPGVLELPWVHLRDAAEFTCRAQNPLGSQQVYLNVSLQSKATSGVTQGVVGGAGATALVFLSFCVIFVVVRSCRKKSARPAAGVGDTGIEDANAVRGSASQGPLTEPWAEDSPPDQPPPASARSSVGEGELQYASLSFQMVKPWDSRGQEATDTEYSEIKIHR
Chain of Protein translocase subunit SecA (Escherichia coli (strain K12)) (P10408 whole entry): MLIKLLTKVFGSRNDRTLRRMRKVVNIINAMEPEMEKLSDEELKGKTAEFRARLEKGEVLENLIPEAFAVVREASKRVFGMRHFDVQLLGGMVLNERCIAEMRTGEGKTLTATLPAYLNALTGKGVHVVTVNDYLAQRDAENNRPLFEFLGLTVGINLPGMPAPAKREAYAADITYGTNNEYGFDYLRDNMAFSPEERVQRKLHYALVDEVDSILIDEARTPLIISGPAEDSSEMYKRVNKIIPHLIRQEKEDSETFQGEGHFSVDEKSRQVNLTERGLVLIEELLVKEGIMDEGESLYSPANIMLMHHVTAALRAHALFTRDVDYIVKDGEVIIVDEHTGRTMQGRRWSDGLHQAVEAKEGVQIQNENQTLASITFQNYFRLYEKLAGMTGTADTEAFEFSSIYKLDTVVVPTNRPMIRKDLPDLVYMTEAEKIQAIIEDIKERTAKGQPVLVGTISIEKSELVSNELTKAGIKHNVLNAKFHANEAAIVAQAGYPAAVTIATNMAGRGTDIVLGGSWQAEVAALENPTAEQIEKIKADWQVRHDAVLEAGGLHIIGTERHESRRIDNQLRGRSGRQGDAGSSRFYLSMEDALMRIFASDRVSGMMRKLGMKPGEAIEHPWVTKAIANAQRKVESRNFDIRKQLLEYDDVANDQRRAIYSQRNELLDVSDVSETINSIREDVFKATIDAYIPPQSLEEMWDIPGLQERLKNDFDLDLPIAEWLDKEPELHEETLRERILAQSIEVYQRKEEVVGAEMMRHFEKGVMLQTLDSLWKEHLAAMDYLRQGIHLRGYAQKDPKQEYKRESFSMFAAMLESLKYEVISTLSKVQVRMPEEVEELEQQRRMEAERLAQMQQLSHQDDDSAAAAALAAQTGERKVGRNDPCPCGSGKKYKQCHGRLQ

SMILES | Percent Effect [1] [%] | Percent Effect [2] [%] | Percent Effect [3] [%] | Percent Effect [4] [%] | Percent Effect (Trypanosoma cruzi) [%] | Percent Effect [5] [%] | Percent Effect [6] [%] | Percent Effect (Homo sapiens) [%] | Percent Effect [7] [%] | Percent Effect [8] [%] | Percent Effect [9] [%]
Cc1nn(C)c(N2CCOCC2)c1CNC1CCN(C(C)(C)C)CC1 | -2.55 | 20.2 | -9.63 | -2.51 | -1.42 | -0.38 | 13.5 | 10.5 | 5.42 | 16.5 | -4.24
CN(Cc1cnn(C)c1)C(=O)NCc1nnc2n1CCC2 | -4.33 | 10.1 | 2.17 | 6.31 | 4.06 | 1.52 | -0.901 | 3.9 | 5.42 | 8.86 | -6.73
Cc1cnn(CCNCC(O)COc2ccc(C#N)cc2)c1 (configuration not stated) | -4.77 | 15.2 | -8.43 | 8.11 | 1.42 | 2.28 | 8.44 | -3.4 | 5.42 | 13.9 | -5.58
CCC1(CC)Cc2ccccc2-c2nc(NCCO)[nH]c(=O)c21 | -5.77 | 10.5 | 29.9 | 1.17 | -2.63 | 3.55 | 26.4 | 29.8 | 5.32 | 10.4 | -13.3
CO[C@H]1CN(C(=O)c2ccccn2)[C@@H]2CCCO[C@H]12 | -0.127 | -2.7 | 2.92 | 0.754 | -2.25 | 1.59 | 17.5 | 0.992 | 0 | 5.13 | 3.83
Cc1ccc(S(=O)(=O)NC2CNC(=O)C2)cc1C (configuration not stated) | -5.32 | 8.22 | -5.53 | -8.87 | 0.588 | 1.82 | 3.9 | -1.25 | 7.53 | 12.5 | -3.53
Cc1cccc(NC(=O)N2CCCn3cnc(CN4CCCC4)c3C2)c1 | -3.65 | 8.11 | -3.2 | -1.77 | 3.91 | 0 | 12.4 | -6.55 | 16.8 | 11 | -4.14
NC(=O)CN1CC2(CCC1=O)CCN(Cc1cc(F)ccc1Cl)CC2 | -3.36 | 16 | -3.98 | 13.3 | 7.5 | 5.73 | 18 | 8.19 | 3.83 | 18.5 | -5.6
O=S(=O)(CCN1CCOC(Cn2cccn2)C1)C(F)(F)F (configuration not stated) | -0.0845 | 24.1 | 13.4 | -1.22 | 2.97 | -1.5 | 18.4 | 30.2 | 8.33 | 12.7 | 61.7
COc1c(C2CCCN2C(=O)c2ccc(Cl)o2)c(C)nn1C (configuration not stated) | -5.93 | 13.5 | -4.28 | 21.4 | 2.93 | 4.17 | 10.6 | -2.68 | 5.94 | 18.3 | -0.337
CNC(=O)c1cc2c(nc1N(C)C)CCN(S(=O)(=O)CC(C)C)CC2 | -2.25 | 5.2 | 7.84 | 6.98 | -2.27 | -5.81 | 3.83 | -12.4 | -9.52 | 1.28 | -2.31
Cc1ccc(NC2CCN(C(=O)CC3CCCO3)CC2)nn1 (configuration not stated) | -3.13 | -5.41 | -10.4 | 8.84 | -2.17 | 2 | 1.8 | 5.87 | 1.48 | -8.64 | 0.857
CCC(C)(C)NC(=O)Cn1nc(C)nc1-c1cccc(C)c1 | -4.79 | 20.8 | 3.98 | -4.39 | -3 | 1.07 | 7.26 | 14.5 | 9.71 | 21.9 | -6.87
CN(Cc1ccco1)C(=O)CN1CCCC(Cn2cncn2)C1 (configuration not stated) | -2.53 | 5.26 | -6.77 | 10.4 | 3.64 | 2.16 | 15 | -16.1 | 5.42 | 11.1 | -6.09
CN(C)C(=O)Cc1ccc(NC(=O)NC2CCCCC2)cc1 | -1.35 | -5.41 | -1.19 | 3.35 | 6.56 | -2.86 | 16 | 11 | 1.59 | 7.32 | -0.0586
CCn1ccnc1-c1nc2cc(S(=O)(=O)N3CCCC3)ccc2n1C | -6.04 | 0 | 3.54 | 25.2 | 4.31 | 6.36 | 4.97 | 2.47 | 3.23 | 10 | 100
COc1cc(N2C[C@H]3OCC[C@H]3[C@H](C(=O)NC3CC3)C2)ncn1 | -2.33 | 5.48 | -1.57 | 8.48 | 2.18 | 0.399 | 6.93 | 0.456 | 9.38 | 6.17 | -1.62
CN(C)C(=O)c1cccc(NC(=O)N(CCO)Cc2ccsc2)c1 | -0.273 | 9.72 | -9.76 | 7.88 | 3.79 | 11 | 11.8 | -1.39 | 5.26 | 12.8 | -3.15
Cn1nc(COc2cccnc2)c2c1CCN(c1cnccn1)C2 | -4.47 | 13.5 | -0.741 | 2.04 | 0.293 | 14.3 | 26.2 | 4.97 | 5.41 | 12.8 | -3.43
Cc1csc(CCCNC(=O)[C@H]2CNC[C@@H](C(=O)N3CCCC3)C2)n1 | -4.06 | 8.22 | 0.0773 | 8.38 | -1.39 | 0.399 | 15.8 | -8.49 | 10.4 | 11.1 | -1.73
Nc1nccc(NCc2cc3n(n2)CCCN(C2CCCCC2)C3)n1 | -1.87 | 13.7 | -1.77 | 1.73 | -0.198 | -1.2 | 24.4 | 2.07 | 9.38 | 23.5 | -4.35
COc1ncccc1NC(=O)N(Cc1ccc(C)o1)C1CC1 | -4.84 | 13 | 6 | 6.62 | 8.05 | -4.27 | 2.53 | 56.7 | 6.8 | 19.5 | -5.73
